# Shown is part of a subset that was picked to be rich in hits.
# ERK EGF inh = qHTS Assay for Inhibitors of the ERK Signaling Pathway using a Homogeneous Screening Assay; Stimulation with EGF | AID 1454, 2008 | Potency, µM (titrated, usually from 11.5 µM), for inactives: top-dose activity change, negative = inhibition, usual class: inhibitors | 130,000 compounds, 0.41% hits | HEK293-V1b, EGF-stimulated phospho-ERK AlphaScreen;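 note: plate controls were stimulated vehicle wells for no effect and unstimulated vehicle basal for full effect; nearly all actives have a fitted effect of over 55% in size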
#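 EGF-stimulated (25 nM, 5 min) phospho-ERK in HEK293 cells stably expressing V1b, cells pretreated 30 min with compound at 37C. Homogeneous AlphaScreen read on lysates.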
# NPSR antag = qHTS Assay for Antagonists of the Neuropeptide S Receptor: cAMP Signal Transduction; CHO-NPSR cells, cAMP TR-FRET, antagonist mode; Potency, µM (top dose mostly 38.3 µM), for the others: top-dose activity change, negative = inhibition, most hits filed as inhibitors; 220,000 compounds, 1% hits; note: nearly all actives have a fitted effect of over 50% in size
# Target sequence (Q6W5P4 whole entry, looked up): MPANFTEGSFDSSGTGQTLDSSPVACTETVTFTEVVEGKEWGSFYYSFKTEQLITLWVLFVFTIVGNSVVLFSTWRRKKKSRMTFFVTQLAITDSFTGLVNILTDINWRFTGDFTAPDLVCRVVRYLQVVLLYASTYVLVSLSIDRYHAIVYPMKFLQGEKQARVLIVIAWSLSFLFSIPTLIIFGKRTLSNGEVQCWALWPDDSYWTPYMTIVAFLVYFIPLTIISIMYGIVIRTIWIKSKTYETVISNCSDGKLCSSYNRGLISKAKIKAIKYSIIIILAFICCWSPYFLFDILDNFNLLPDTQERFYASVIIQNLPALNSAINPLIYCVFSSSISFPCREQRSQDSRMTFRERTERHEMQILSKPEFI
# Numbers without * were called inactive; u = inconclusive; x = no result given; ! = a repeat was not active; [ ] = dose if it differs, or a comment. Calls come from the whole dose curve; as a rule, active = well fitted curve in the direction sought with a large enough effect; inconclusive = small, poorly fitted or top-dose-only effect, or another doubt; inactive = no such curve, though single readings can be large; an effect the other way counts as inactive or inconclusive. Unless noted, % is set by controls: 0 for no effect and ±100 for the full control effect; potency is the fitted concentration of half-maximal effect.
SMILES,ERK EGF inh,NPSR antag
Cc1ccc(C)c(NS(=O)(=O)c2ccc3c(c2)Cc2cc(S(=O)(=O)Nc4cc(C)ccc4C)ccc2-3)c1,-1.9%,-3.6%
c1ccc(CCNc2nc(-c3ccccn3)nc3ccccc23)cc1,1.5%[57.5 µM],4.2%[7.67 µM]
COc1ccc(-c2nc(CN3CCN(c4cc(C)nc(C)c4)CC3)c(C)o2)c2ccccc12,-15.5%,-12.4%
CC(OC(=O)CCc1c[nH]c2ccccc12)C(=O)c1ccccc1 (stereo not drawn),-1.3%,8.0%
CCOC(=O)c1c(-c2ccc(F)cc2)csc1NC(=O)C1CC=CCC1C(=O)O (stereo not drawn),-6.8%,-22.3%
CS(=O)(=O)N1CCN(c2ccccc2NC(=O)c2ccc(-c3ccc(Cl)cc3Cl)o2)CC1,x,3.16µM*
CC(C)NC1=C(Cl)C(=O)c2ccccc2C1=O,x,6.7%[46.1 µM]
O=S(=O)(c1ccccc1)N(CC1CO1)c1cccc2ccccc12 (stereo not drawn),11.0%,15.4%
CCOC(=O)N=Nc1c(O)n(CC(=O)OC)c2ccccc12,-8.8%[57.5 µM],-16.6%
O=S(=O)(c1ccc(S(=O)(=O)N2CCCC2)cc1)N1CCCCCC1,x,5.8%[46.1 µM]
CCOC(=O)c1sc(=NC(=O)c2cccc(OC)c2)n(C)c1C,x,10µM*
O=C(CCl)N(c1ccc(Cl)cc1)c1c[nH]c2ccccc12,x,7.94µM*
Cc1ccc(NN2C(=O)C=C(c3ccc(Cl)cc3)C2=O)cc1,x,7.94µM*
O=C(Nc1ccccn1)C(=O)Nc1ccccn1,-13.9%[57.5 µM],-6.4%
CN(C)c1ccc(-n2cccc2/C=C/[N+](=O)[O-])cc1,u,7.94µM*
CCN(CC)c1ccc(/C=N/Nc2nc3ccccc3[nH]2)cc1,6.6%,5.01µM*
O=C(/C=C/c1ccccc1)Nc1ccc(Cl)cn1,-9.3%,-0.7%
Cc1cc2ccccn2c1C(=O)c1ccc([N+](=O)[O-])o1,17.8µM*,-31.7%
Cc1cc(C)nc(S/C=C/C(=O)c2ccccc2F)n1,28.2µM*,u
NC(=O)CSc1nnc(CSc2ncccn2)n1-c1ccccc1,-1.2%,17.7%
O=C(Nc1ccc2c(c1)OCO2)c1cnn2c(C(F)(F)F)cc(-c3ccco3)nc12,x,-15.5%[46.1 µM]
O=[N+]([O-])c1ccccc1/C=N/N1CCN(c2ccc(Cl)cc2)CC1,x,-13.3%[46.1 µM]
CCC(C)c1ccc(NC(=O)COC(=O)c2nc3nccc(C)n3n2)cc1 (stereo not drawn),-3.4%,8.6%
O=[N+]([O-])c1ccc(/C=N/N=C/c2ccc([N+](=O)[O-])o2)o1,0.9%,5.01µM*
COc1ccc(/C=C/c2cc(O)cc(O[C@H]3OC(CO)C(O)C(O)C3O)c2)cc1 (stereo partly drawn),10.3%,x
SMILES,ERK EGF inh,NPSR antag
O=[N+]([O-])c1ccc(N=NN(CCO)CCO)cc1,5.8%,11.4%
COc1ccccc1N1CCN(/N=C/C=C/c2ccccc2[N+](=O)[O-])CC1,20µM*,58.9%
COc1ccc(C(=O)/C=C/c2ccc(N3CCCCC3)c([N+](=O)[O-])c2)c(OC)c1,u,-44.7%
O=C(COC(=O)c1cccc(NS(=O)(=O)/C=C/c2ccccc2)c1)Nc1ccccc1OC(F)F,1.3%,-1.2%
Cc1ccc2[nH]c3c(N4CCN(Cc5ccccc5)CC4)ncnc3c2c1,x,12.6µM*
N#Cc1ccc(CS(=O)(=O)c2nnnn2-c2ccccc2)cc1,-1.7%,x
Cc1ccc(S(=O)(=O)N(CC(=O)NCc2ccco2)Cc2ccccc2F)cc1,x,-26.7%[46.1 µM]
N#CC1(C#N)CC(C=O)=C(N)C1(C#N)CC(=O)C12CC3CC(CC(C3)C1)C2 (stereo not drawn),8.3%,-16.2%[46.1 µM]
Cc1oc(C(C)(C)C)c(CN2CCOCC2)c1C(=O)O,10.4%,-22.0%
Cc1cc(C)n(-c2nc(Nc3ccccc3)nc(-n3nc(C)cc3C)n2)n1,x,3.9%[46.1 µM]
C/C(N)=C(/C#N)C(=O)COC(=O)c1ccncc1,x,1.9%[46.1 µM]
COc1ccc(/C=C2\SC(=O)N(CCn3cnnn3)C2=O)cc1,2.4%,11.9%
COc1c(-c2coc3cc4c(cc3c2=O)CC(O)C(C)(C)O4)ccc2c1C=CC(C)(C)O2 (stereo not drawn),12.6µM*,x
Cc1ccc(C(=O)C2=C(O)C(=O)N(c3ncccn3)C2c2cccc(Cl)c2)o1 (stereo not drawn),x,3.2%[46.1 µM]
O=C1c2ccccc2C(=O)c2c(NCCCN(CCO)CCO)cccc21,28.2µM*,12.6µM*
CC(NCC1(N2CCOCC2)CCCCC1)C(=O)Nc1ccc(Cl)cc1Cl (stereo not drawn),-3.0%,-38.2%
C#CCn1c(S(=O)(=O)Cc2ccccc2Cl)nc(-c2ccccc2)c1-c1ccccc1,x,10µM*
Cc1cc2ccccn2c1C(=O)c1cccc([N+](=O)[O-])c1,6.0%,-8.0%
O=C1c2cccnc2C(Nc2ccc(Br)cc2Br)N1Cc1cccs1 (stereo not drawn),8.5%,-26.9%
C/C(=N\n1cnnc1)c1ccccc1,2.1%,11.0%
Brc1ccc(Nc2ncnc3[nH]ncc23)cc1,u,-14.8%
COc1cc2[nH]c3c(N4CCN(c5ccc(Cl)cc5)CC4)ncnc3c2cc1OC,x,-13.7%[46.1 µM]
C/C(N)=C(/C#N)C(=O)COC(=O)c1cccc(O)c1,28.2µM*,-2.2%
COc1cccc(-c2cc(=O)c3ccccc3o2)c1N,5.01µM*!,-7.8%[46.1 µM]
Cn1cc(/C=C2\SC(=O)N(c3ccc(O)cc3)C2=O)c2ccccc21,35.5µM*,-28.7%
SMILES,ERK EGF inh,NPSR antag
Cc1cc(NC(=O)c2ccccc2F)on1,-3.2%,11.3%
COc1ccc(C(=O)N/C(N)=N/c2nc3ccccc3o2)cc1,x,-15.0%[46.1 µM]
CCC1CSC(Nc2ccc(C(=O)/C=C/c3cccc(C)c3)cc2)=N1 (stereo not drawn),-1.0%,-29.2%
CS(=O)(=O)N1CCN(c2ccccc2NC(=O)c2ccc(Br)o2)CC1,x,-16.5%[46.1 µM]
O=C1CCC(=O)N1CCC(c1ccc(F)cc1)c1ccco1 (stereo not drawn),x,-4.3%[46.1 µM]
CC1CCN(S(=O)(=O)c2ccc3c(c2)C(=NO)c2cc(S(=O)(=O)N4CCC(C)CC4)ccc2-3)CC1,x,0.501µM*
CCN(CC)P(=O)(Nc1ccccc1Br)c1ccc(N(C)C)cc1NC(=O)c1ccco1 (stereo not drawn),-0.3%,7.94µM*
CCOC(=O)c1c(CSC(=N)N)n(C)c2cc(Br)c(OC(C)=O)cc12,8.0%[57.5 µM],-32.5%
COc1ccccc1/C=C/C=N/N1CCN(Cc2ccc(Cl)cc2)CC1,x,-20.0%[46.1 µM]
COc1ccc(C2=CC(=O)N(Nc3ccccc3)C2=O)cc1,-2.4%,-9.6%
O=C(O)c1ccc(N2C(=O)/C(=C/c3ccc(-c4ccc([N+](=O)[O-])cc4)o3)C=C2c2ccccc2)cc1,u,10µM*
CC1CCN(S(=O)(=O)c2cccc(C(=O)O)c2)CC1,x,11.5%[46.1 µM]
O=C(c1cccs1)N1CCc2c([nH]c3ccccc23)C1c1ccc(Cl)cc1 (stereo not drawn),x,10µM*
CCN(CC)CC(=O)Nc1cccc2c1C(=O)c1ccccc1C2=O,-7.6%,-5.8%
COc1ccc(/C=N/NC(=O)c2cccnc2)cc1COc1ccc(NC(C)=O)cc1,1.2%[57.5 µM],8.4%
COCCn1c(=O)c(-c2ccc(OC)cc2)nc2cnc(Oc3ccc(OC)cc3)nc21,-6.1%,x
Fc1cccc(Nc2ncnc3[nH]ncc23)c1,25.1µM*,-20.2%
